{"source": "paper PMC7862700", "about": "“An all-to-all approach to the identification of sequence-specific readers for epigenetic DNA modifications on cytosine”", "assay_in_all_cases": "DAPPL (digital affinity profiling via proximity ligation, sequencing); 10 mM Tris-HCl pH 7.5, 50 mM NaCl, 1 mM DTT, 4% glycerol, room temperature, 30 min; GST-TFs on glutathione beads, 16-mer random dsDNA library, 0.1% formaldehyde crosslink after washing; high values mean tight binding", "key": {"[1]": {"target": "T1, FEV (Homo sapiens, UniProt Q99581 1-238)", "T1 sequence": "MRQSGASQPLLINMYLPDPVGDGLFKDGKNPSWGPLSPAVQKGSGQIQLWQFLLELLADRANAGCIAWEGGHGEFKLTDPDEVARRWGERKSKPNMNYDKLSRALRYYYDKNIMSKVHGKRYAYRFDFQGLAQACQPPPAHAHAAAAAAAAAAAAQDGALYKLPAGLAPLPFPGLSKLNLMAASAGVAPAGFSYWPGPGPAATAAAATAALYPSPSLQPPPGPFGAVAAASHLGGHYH", "conditions": "protein: recombinant; tags: N-terminal GST; dsDNA, one strand shown", "method_in_brief": "(§1)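 Yeast served to express human transcription factors as GST fusions, which were then captured on glutathione beads and labelled with DNA barcodes. Pooled with a tag-only sample, they were incubated with 200 nmole of a 16-mer random double-stranded DNA library for 30 min at room temperature in Tris/NaCl/DTT/glycerol buffer, washed, crosslinked with 0.1% formaldehyde, ligated by proximity, amplified by PCR and sequenced. Dividing each hexamer's read frequency for a factor by its frequency for the tag-only sample gives the binding signal.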"}, "[2]": {"target": "ETV5 (Homo sapiens, UniProt P41161 1-510)", "sequence (P41161 whole entry)": "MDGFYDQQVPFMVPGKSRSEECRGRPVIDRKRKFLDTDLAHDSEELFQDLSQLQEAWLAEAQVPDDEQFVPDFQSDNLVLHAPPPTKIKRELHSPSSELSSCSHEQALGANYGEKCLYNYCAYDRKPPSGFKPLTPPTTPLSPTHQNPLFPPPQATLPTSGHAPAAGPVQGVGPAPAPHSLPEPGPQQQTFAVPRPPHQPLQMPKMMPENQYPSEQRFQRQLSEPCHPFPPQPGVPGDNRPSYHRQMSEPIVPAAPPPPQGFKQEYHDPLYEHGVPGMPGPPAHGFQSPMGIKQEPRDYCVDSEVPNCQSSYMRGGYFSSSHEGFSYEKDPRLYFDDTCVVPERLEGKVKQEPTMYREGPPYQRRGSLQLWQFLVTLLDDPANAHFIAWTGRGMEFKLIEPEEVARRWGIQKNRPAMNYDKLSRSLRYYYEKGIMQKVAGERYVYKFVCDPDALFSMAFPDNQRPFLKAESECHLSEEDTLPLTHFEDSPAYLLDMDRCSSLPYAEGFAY", "conditions": "protein: recombinant; tags: N-terminal GST; dsDNA, one strand shown", "method_in_brief": "as §1"}, "[3]": {"target": "HSF1 (Homo sapiens, UniProt Q00613 1-529)", "sequence (Q00613 whole entry)": "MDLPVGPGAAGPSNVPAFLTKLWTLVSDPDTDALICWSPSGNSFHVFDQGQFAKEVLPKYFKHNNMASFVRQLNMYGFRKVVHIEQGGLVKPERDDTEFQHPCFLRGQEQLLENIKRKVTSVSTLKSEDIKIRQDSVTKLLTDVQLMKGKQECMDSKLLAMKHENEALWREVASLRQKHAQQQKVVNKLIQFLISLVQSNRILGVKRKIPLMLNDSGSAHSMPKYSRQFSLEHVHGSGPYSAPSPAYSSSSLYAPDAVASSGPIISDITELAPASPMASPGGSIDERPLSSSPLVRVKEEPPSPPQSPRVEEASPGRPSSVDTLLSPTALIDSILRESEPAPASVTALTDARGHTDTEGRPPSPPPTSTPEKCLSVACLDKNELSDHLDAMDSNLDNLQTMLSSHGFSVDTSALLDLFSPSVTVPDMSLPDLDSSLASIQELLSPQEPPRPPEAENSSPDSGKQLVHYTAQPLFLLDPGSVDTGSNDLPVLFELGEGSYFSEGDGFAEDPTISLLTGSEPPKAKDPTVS", "conditions": "protein: recombinant; tags: N-terminal GST; chain copies: 3; dsDNA, one strand shown", "method_in_brief": "as §1"}, "[4]": {"target": "T2, SPIC (Homo sapiens, UniProt Q8N5J4 1-248)", "T2 sequence": "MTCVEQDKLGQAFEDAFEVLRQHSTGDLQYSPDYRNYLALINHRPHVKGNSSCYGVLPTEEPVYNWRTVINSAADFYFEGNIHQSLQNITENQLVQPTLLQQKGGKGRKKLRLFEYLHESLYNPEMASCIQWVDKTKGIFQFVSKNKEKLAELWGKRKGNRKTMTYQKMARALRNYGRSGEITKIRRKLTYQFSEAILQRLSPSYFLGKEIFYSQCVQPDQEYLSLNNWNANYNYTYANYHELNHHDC", "conditions": "protein: recombinant; tags: N-terminal GST; dsDNA, one strand shown", "method_in_brief": "as §1"}, "[5]": {"target": "ELF4 (Homo sapiens, UniProt Q99607 1-663)", "sequence (Q99607 whole entry)": "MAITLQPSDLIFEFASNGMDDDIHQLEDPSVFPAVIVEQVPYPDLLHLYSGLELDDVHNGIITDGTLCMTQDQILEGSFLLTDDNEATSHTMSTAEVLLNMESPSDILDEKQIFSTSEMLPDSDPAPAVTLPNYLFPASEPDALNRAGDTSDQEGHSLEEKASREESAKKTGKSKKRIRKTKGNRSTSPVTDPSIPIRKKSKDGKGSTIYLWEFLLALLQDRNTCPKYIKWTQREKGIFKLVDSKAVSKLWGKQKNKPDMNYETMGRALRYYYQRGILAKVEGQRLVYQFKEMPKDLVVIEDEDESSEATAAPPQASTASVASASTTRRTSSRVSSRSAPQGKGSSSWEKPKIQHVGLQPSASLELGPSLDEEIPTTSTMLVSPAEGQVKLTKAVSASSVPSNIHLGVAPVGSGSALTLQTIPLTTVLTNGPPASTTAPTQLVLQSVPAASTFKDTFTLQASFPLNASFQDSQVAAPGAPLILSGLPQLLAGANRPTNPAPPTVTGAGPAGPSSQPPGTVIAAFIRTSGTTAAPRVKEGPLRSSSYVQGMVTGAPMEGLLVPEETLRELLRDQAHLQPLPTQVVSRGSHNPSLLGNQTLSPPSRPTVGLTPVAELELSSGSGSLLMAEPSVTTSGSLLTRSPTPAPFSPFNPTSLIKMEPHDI", "conditions": "protein: recombinant; tags: N-terminal GST; dsDNA, one strand shown", "method_in_brief": "as §1"}, "[6]": {"target": "T3, ELK4 (Homo sapiens, UniProt P28324-2 1-405)", "T3 sequence": "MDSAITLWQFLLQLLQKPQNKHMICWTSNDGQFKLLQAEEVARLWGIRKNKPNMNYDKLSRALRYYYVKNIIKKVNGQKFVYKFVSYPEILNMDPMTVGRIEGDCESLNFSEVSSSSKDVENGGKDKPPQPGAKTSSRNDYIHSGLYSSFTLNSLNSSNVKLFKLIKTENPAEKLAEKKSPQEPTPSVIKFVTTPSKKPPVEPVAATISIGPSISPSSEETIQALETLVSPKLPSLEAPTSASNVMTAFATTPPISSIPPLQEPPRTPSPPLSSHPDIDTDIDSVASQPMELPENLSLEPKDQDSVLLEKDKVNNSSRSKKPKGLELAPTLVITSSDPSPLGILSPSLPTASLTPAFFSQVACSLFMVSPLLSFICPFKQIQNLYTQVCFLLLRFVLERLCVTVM", "conditions": "protein: recombinant; tags: N-terminal GST; dsDNA, one strand shown", "method_in_brief": "as §1"}, "[7]": {"target": "T4, ETV2 (Homo sapiens, UniProt O00321 1-342)", "T4 sequence": "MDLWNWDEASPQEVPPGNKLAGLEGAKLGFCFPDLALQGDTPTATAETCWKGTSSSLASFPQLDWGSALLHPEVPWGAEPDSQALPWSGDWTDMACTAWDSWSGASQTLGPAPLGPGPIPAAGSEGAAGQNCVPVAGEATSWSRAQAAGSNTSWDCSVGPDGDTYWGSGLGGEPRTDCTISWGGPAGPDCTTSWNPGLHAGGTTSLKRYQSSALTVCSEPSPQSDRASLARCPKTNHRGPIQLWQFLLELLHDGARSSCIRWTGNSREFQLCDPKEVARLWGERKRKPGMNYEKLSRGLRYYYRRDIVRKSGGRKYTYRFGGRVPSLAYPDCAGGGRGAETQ", "conditions": "protein: recombinant; tags: N-terminal GST; dsDNA, one strand shown", "method_in_brief": "as §1"}, "[8]": {"target": "T5, ELF3 (Homo sapiens, UniProt P78545 1-371)", "T5 sequence": "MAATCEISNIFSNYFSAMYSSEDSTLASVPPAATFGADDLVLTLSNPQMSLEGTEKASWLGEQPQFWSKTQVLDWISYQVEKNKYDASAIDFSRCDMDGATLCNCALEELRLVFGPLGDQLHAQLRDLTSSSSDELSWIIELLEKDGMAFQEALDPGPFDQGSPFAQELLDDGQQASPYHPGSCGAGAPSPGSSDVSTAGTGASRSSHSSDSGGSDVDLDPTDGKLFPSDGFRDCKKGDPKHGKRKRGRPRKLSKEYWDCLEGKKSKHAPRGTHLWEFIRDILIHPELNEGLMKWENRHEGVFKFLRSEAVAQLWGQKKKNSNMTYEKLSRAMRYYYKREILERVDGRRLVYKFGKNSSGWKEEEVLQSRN", "conditions": "protein: recombinant; tags: N-terminal GST; dsDNA, one strand shown", "method_in_brief": "as §1"}, "[9]": {"target": "CRX (Homo sapiens, UniProt O43186 1-299)", "sequence (O43186 whole entry)": "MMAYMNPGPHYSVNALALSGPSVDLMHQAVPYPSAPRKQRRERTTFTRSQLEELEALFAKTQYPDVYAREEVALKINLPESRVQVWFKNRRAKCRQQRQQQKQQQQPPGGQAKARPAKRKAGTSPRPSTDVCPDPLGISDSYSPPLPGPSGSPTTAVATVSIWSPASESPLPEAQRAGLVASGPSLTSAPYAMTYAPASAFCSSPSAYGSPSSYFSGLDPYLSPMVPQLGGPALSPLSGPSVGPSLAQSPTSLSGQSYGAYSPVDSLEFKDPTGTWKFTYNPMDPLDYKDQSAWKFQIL", "conditions": "protein: recombinant; tags: N-terminal GST; dsDNA, one strand shown", "method_in_brief": "as §1"}, "[10]": {"target": "ETV1 (Homo sapiens, UniProt P50549 1-477)", "sequence (P50549 whole entry)": "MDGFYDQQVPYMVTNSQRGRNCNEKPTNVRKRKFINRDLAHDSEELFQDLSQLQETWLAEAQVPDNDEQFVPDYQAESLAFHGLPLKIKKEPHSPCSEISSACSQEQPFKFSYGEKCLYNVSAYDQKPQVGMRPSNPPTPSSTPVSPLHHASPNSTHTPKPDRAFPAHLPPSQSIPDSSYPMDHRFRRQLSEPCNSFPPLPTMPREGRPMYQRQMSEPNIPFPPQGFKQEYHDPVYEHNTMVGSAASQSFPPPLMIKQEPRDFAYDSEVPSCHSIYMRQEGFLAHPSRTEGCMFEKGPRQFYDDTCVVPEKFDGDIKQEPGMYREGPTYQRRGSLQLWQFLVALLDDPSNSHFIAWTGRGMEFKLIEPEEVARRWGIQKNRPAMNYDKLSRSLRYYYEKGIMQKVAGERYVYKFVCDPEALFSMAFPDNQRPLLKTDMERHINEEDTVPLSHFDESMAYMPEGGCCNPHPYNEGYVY", "conditions": "protein: recombinant; tags: N-terminal GST; dsDNA, one strand shown", "method_in_brief": "as §1"}}}
{"sequence": "TTATCC", "values": [{"measurement": "binding signal", "setting": "[1]", "value": "1.44 fold enrichment (6-mer frequency, TF over GST control)"}, {"measurement": "binding signal", "setting": "[2]", "value": "1.45 fold enrichment (6-mer frequency, TF over GST control)"}, {"measurement": "binding signal", "setting": "[3]", "value": "2.49 fold enrichment (6-mer frequency, TF over GST control)"}, {"measurement": "binding signal", "setting": "[4]", "value": "1.51 fold enrichment (6-mer frequency, TF over GST control)"}, {"measurement": "binding signal", "setting": "[5]", "value": "1.33 fold enrichment (6-mer frequency, TF over GST control)"}, {"measurement": "binding signal", "setting": "[6]", "value": "1.45 fold enrichment (6-mer frequency, TF over GST control)"}, {"measurement": "binding signal", "setting": "[7]", "value": "1.61 fold enrichment (6-mer frequency, TF over GST control)"}, {"measurement": "binding signal", "setting": "[8]", "value": "1.41 fold enrichment (6-mer frequency, TF over GST control)"}, {"measurement": "binding signal", "setting": "[9]", "value": "3.97 fold enrichment (6-mer frequency, TF over GST control)"}, {"measurement": "binding signal", "setting": "[10]", "value": "1.27 fold enrichment (6-mer frequency, TF over GST control)"}]}
